Results published in ChEMBL document CHEMBL1961873, “Compounds: GSK PKIS; Assays: Nanosyn kinase panel” (2012).

What was measured:
[1] = target: T1, Serine/threonine-protein kinase Nek9 (Homo sapiens) (UniProt Q8TD19); conditions: at 1 µM;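 also: each value is a mean percent inhibition of NEK9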
T1 sequence (whole entry): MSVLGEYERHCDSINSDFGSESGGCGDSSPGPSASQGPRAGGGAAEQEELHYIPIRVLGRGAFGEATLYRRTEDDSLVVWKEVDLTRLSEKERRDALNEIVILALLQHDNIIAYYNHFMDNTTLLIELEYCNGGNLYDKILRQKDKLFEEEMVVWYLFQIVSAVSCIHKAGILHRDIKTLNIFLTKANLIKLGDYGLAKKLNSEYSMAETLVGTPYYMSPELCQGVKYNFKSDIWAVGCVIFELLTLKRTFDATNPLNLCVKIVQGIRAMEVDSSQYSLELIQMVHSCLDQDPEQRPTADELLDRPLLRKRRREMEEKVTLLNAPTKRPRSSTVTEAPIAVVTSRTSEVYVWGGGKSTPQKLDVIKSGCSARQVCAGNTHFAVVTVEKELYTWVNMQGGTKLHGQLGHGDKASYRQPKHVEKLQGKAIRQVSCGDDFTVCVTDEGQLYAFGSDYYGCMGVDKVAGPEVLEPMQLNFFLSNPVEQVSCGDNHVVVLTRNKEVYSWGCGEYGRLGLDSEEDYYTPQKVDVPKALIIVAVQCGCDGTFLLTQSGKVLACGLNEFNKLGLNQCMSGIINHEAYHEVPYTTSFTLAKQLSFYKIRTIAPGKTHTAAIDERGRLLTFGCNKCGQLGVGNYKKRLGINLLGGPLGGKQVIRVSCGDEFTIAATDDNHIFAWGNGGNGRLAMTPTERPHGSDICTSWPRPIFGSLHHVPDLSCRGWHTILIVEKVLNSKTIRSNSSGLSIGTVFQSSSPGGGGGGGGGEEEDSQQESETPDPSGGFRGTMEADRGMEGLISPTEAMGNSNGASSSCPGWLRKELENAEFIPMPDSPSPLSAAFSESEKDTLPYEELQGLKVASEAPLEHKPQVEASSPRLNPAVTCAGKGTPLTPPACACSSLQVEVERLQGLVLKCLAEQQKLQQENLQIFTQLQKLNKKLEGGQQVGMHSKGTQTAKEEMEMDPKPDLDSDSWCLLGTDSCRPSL

[2] = target: Serine/threonine-protein kinase PLK1 (Homo sapiens) (UniProt P53350); conditions: at 0.1 µM
Chain of Serine/threonine-protein kinase PLK1 (Homo sapiens) (P53350 whole entry): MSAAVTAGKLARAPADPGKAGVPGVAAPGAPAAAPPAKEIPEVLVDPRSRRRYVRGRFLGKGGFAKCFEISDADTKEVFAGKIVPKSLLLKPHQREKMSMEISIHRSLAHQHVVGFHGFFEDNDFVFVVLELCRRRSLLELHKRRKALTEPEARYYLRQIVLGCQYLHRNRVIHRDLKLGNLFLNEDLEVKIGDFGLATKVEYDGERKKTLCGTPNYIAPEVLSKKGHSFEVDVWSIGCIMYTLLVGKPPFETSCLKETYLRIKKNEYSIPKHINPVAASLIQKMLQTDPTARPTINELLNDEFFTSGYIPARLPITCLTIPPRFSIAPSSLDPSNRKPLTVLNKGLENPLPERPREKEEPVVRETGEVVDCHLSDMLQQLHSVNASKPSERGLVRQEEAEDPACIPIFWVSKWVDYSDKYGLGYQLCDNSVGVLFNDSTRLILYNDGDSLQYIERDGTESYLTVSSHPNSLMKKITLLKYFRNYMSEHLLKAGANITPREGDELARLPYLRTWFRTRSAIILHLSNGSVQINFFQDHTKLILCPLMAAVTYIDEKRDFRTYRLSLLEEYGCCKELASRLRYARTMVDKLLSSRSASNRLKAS

[3] = target: Serine/threonine-protein kinase PLK1 (Homo sapiens) (UniProt P53350); conditions: at 1 µM
[4] = target: T2, Dual specificity protein kinase TTK (Homo sapiens) (UniProt P33981); conditions: at 0.1 µM
T2 sequence (whole entry): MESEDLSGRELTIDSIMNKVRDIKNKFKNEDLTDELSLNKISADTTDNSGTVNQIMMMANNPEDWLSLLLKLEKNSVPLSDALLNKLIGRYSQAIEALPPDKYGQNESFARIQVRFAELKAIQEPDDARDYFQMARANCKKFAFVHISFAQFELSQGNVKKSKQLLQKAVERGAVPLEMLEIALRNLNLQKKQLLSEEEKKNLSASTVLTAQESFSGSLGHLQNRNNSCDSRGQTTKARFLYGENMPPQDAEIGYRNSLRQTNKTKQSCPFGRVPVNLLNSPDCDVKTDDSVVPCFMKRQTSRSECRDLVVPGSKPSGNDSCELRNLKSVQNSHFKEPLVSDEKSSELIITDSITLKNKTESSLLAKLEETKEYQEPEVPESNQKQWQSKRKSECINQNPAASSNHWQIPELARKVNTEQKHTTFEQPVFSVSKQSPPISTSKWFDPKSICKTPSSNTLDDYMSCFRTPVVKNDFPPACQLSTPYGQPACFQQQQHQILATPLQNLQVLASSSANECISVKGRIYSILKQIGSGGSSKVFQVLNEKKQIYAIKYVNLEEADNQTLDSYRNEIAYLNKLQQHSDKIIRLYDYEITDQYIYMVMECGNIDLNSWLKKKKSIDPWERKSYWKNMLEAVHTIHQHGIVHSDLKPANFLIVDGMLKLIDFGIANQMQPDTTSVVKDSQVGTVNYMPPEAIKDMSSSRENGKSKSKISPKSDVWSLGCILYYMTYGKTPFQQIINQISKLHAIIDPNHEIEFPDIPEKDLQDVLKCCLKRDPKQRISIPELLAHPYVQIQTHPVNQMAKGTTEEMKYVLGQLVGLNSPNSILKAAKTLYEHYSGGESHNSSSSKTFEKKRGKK

[5] = test system: T3, Receptor-type tyrosine-protein kinase FLT3 (Homo sapiens), P36888 [D835Y]; conditions: at 1 µM
T3 sequence (whole entry): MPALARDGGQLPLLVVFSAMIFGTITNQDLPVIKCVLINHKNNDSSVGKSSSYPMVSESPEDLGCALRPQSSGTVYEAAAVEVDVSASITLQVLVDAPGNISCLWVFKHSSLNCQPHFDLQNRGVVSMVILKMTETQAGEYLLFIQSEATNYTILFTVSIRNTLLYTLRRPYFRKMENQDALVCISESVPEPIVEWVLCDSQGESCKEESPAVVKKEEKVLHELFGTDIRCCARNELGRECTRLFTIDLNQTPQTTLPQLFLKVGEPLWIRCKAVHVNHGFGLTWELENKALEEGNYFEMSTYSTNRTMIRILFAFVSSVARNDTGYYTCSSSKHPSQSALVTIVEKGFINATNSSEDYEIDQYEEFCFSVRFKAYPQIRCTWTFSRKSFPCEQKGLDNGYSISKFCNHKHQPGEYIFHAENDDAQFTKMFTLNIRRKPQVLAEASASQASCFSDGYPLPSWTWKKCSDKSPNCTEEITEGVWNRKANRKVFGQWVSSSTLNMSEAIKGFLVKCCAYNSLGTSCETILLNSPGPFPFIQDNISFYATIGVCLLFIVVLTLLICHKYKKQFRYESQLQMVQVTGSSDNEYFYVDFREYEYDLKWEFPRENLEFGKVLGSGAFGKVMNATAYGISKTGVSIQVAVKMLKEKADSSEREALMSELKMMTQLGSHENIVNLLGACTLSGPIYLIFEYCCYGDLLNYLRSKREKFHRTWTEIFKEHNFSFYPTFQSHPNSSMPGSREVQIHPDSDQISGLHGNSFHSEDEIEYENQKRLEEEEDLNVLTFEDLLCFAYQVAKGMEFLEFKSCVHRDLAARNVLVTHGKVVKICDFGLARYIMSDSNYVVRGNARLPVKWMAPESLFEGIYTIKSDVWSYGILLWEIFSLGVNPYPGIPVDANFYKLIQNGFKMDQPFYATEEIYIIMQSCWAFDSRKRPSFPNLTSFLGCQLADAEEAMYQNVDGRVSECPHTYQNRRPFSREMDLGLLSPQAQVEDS

[6] = target: Vascular endothelial growth factor receptor 3 (Homo sapiens) (UniProt P35916); conditions: at 0.1 µM
Chain of Vascular endothelial growth factor receptor 3 (Homo sapiens) (P35916 whole entry): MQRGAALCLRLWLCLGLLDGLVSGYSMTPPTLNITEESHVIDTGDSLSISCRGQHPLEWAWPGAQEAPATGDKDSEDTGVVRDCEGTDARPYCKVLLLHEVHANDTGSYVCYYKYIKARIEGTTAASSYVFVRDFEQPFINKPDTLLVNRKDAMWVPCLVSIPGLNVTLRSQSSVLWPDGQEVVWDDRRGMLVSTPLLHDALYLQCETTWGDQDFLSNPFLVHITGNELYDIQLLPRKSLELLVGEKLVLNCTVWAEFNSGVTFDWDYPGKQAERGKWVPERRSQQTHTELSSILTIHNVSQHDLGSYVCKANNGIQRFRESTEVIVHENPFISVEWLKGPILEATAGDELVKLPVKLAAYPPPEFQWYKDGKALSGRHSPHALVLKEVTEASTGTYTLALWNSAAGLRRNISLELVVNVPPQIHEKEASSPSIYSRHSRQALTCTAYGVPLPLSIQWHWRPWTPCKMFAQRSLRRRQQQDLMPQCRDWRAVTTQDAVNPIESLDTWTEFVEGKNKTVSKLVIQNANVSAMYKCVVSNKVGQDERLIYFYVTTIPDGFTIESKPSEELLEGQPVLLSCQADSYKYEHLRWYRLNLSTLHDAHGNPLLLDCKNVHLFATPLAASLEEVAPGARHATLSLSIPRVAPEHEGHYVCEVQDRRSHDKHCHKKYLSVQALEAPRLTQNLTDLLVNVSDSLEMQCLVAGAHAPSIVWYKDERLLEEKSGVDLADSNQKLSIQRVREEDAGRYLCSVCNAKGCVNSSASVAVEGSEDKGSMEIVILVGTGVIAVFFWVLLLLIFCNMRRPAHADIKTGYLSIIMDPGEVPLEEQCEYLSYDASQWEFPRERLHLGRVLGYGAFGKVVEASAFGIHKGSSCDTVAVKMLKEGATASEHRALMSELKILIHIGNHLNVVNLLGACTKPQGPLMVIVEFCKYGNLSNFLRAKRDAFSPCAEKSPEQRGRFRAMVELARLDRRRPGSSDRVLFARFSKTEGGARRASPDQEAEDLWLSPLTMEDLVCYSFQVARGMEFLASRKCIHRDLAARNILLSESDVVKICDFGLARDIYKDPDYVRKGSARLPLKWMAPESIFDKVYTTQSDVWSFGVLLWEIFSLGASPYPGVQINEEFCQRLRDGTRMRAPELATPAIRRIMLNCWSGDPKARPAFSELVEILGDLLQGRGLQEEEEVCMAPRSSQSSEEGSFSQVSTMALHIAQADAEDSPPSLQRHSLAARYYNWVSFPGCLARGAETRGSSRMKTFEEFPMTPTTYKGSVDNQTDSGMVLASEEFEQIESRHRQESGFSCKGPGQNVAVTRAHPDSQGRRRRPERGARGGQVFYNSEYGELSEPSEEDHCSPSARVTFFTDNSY

[7] = target: Vascular endothelial growth factor receptor 3 (Homo sapiens) (UniProt P35916); conditions: at 1 µM
[8] = target: Macrophage colony-stimulating factor 1 receptor (Homo sapiens) (UniProt P07333); conditions: at 0.1 µM
Chain of Macrophage colony-stimulating factor 1 receptor (Homo sapiens) (P07333 whole entry): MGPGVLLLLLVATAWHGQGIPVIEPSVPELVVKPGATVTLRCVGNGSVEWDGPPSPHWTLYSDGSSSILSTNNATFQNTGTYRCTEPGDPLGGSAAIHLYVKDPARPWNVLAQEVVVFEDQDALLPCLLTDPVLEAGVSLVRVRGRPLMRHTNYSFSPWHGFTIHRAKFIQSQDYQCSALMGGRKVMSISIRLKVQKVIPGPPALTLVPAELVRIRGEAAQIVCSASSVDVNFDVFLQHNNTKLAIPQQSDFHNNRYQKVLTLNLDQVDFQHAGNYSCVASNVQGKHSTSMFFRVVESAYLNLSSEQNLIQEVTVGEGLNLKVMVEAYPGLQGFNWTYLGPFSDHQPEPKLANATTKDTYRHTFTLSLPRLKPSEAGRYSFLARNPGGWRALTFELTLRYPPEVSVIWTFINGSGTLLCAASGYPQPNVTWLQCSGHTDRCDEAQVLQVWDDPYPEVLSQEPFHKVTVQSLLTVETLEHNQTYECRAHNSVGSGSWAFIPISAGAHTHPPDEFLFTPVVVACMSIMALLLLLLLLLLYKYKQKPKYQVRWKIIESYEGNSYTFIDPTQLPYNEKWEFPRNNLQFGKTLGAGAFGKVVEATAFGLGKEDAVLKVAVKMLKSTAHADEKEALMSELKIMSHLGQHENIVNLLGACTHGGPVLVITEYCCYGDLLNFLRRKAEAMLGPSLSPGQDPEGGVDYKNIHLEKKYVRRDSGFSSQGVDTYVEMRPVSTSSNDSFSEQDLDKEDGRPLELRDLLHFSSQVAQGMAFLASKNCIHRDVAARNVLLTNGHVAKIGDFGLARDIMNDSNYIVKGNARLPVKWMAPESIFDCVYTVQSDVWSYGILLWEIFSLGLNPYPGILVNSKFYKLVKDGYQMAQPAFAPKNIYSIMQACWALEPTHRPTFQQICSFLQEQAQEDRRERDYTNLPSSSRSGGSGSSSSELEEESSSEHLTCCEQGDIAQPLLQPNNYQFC

[9] = target: Macrophage colony-stimulating factor 1 receptor (Homo sapiens) (UniProt P07333); conditions: at 1 µM
[10] = target: Tyrosine-protein kinase Fyn (Homo sapiens) (UniProt P06241); conditions: at 0.1 µM
Chain of Tyrosine-protein kinase Fyn (Homo sapiens) (P06241 2-537 limits assumed): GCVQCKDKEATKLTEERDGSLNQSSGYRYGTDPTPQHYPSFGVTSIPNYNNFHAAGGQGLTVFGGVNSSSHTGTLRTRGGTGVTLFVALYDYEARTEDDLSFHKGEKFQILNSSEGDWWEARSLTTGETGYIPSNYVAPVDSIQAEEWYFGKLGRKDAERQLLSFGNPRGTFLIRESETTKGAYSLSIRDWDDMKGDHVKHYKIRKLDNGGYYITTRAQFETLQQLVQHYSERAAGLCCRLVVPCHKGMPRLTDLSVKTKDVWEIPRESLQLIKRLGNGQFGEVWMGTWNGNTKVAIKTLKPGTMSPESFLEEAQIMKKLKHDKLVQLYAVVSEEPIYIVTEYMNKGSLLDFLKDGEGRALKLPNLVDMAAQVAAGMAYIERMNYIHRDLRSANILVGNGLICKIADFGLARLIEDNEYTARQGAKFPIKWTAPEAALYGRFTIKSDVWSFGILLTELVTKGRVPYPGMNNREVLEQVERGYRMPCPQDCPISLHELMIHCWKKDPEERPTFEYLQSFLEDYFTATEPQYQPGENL

| Structure (SMILES) | inhibition [1] | inhibition [2] | inhibition [3] | inhibition [4] | inhibition [5] | inhibition [6] | inhibition [7] | inhibition [8] | inhibition [9] | inhibition [10] |
| --- | --- | --- | --- | --- | --- | --- | --- | --- | --- | --- |
| O=C(NCC1CC1)c1ccc(-c2cccc(C(=O)NC3CC3)c2)cc1 | -2.12% | 1.33% | -0.14% | 2.34% | 4.69% | 1.32% | 1.97% | 1.67% | 5.35% | 1.58% |
| NS(=O)(=O)c1ccc(N/N=C2\C(=O)Nc3ccc(-c4cnco4)cc32)cc1 | 7.27% | 3.71% | 3.38% | 15.1% | 73.1% | -4.32% | 25.8% | 4.76% | 27.8% | -0.9% |
| CCC(=O)Nc1ccc(C)c(-c2ccc(C(=O)NCC3CC3)cc2)c1 | 10.2% | 5.02% | 4.61% | 8.14% | 3.02% | 3.63% | -1.74% | -2.39% | 2.95% | 1.58% |
| COc1ccc2cc(-c3c(-c4ccncc4)nc(-c4ccc([S+](C)[O-])cc4C)n3C)ccc2c1 (stereo not given) | -2.02% | -0.27% | -0.2% | -1.41% | 4.56% | 2.68% | 9.41% | – | – | 1.51% |
| Clc1ccc(CNc2nccc(-c3cnn4ncccc34)n2)cc1 | -2.99% | 2.4% | 2.85% | 0.13% | 2.01% | -1.51% | 1.12% | 1.45% | 10.5% | -1.29% |
| COc1cc(C)c(N(C)C(=O)CN(C)C)cc1Nc1nc(Nc2cccc(F)c2C(N)=O)c2cc[nH]c2n1 | 3.64% | 2.25% | 2.83% | 4.16% | 2.97% | – | – | -0.28% | 4.04% | -3.95% |
| Cc1ccc(NC(=O)c2ccoc2)cc1-c1ccc(C(=O)NCC2CC2)cc1 | 4.64% | 2.06% | -0.9% | 4.04% | 5.74% | 0.17% | 6.22% | -2.68% | 2.71% | 0.65% |
| COc1ccc2ncn(-c3cc(O[C@H](C)c4ccccc4Cl)c(C(N)=O)s3)c2c1 | 83.7% | – | – | 6.36% | 2.74% | -5.28% | 4.48% | 3.05% | 14.4% | -4.31% |
| CCS(=O)(=O)c1ccc(OC)c(Nc2ncc(-c3cccc(-c4ccccc4F)c3)o2)c1 | -0.99% | 20.4% | – | 0.9% | 45% | 41% | 82.8% | 4.55% | 27.2% | 47.1% |
| COc1cc(Nc2ncc3c(C)nc(-c4cccc(Oc5ccccc5)c4)n3n2)cc(OC)c1OC | 81.4% | – | – | 3.03% | 20.2% | -1.15% | 0.93% | 1.83% | 22.3% | 1.2% |
| c1ccc(Oc2ccc(Nc3ncc(-c4ccccc4)o3)cc2)cc1 | 2.53% | 1.36% | 1.6% | 2.58% | 1.21% | 3.08% | 1.93% | – | 2.76% | 0.57% |
| O=C(Nc1ccc(Oc2ccc3[nH]c(NC(=O)c4ccccc4)nc3c2)cc1)Nc1cc(C(F)(F)F)ccc1F | 10.3% | 2.66% | 1.84% | 5.51% | 14% | 14.1% | 36.2% | 4.75% | 48.1% | 3.06% |
| C[C@@H](Oc1cc(-n2cnc3ccc(OCC4CCN(C)CC4)cc32)sc1C(N)=O)c1ccccc1Cl | 89.7% | – | – | 93.6% | 11.7% | 5.35% | 23.9% | 4.53% | 17.9% | 4.31% |
| NC(=O)c1cc(-c2ccncc2)cc(-c2ccccc2)c1N | 3.74% | 4.45% | 5.13% | 8.7% | 2.51% | 2.14% | 6.17% | 22.8% | 64.8% | 6.39% |
| Fc1ccc(-c2ncn(C3CCNCC3)c2-c2ccnc(Oc3ccc(F)c(F)c3)n2)cc1 | 6.01% | 3.45% | 2.6% | 10.3% | -6.12% | -4.95% | -7.54% | 1.11% | 7.56% | -4.18% |
| C#Cc1cccc(Nc2ncnc3ccc(OCCCCNCCS(C)(=O)=O)cc23)c1 | 10.2% | 2.94% | 2.68% | 9.49% | 1.41% | -5.89% | – | 4.11% | 2.93% | -1.92% |
| Cc1nnc(-c2ccc(C)c(-c3ccc(C(=O)NCc4ccc(Cl)cc4)cc3)c2)o1 | 11.6% | 3.2% | 4.52% | 11.7% | -0.11% | -5.22% | – | 2.43% | 0.83% | -2.42% |
| Fc1ccc(-c2c(-c3ccncc3)nc3n2CCS3)cc1 | 4.81% | 2.99% | 2.94% | 5.74% | -4.22% | -5.59% | – | 1.54% | 1.37% | -3.03% |
